Our source for the growth values is PubChem BioAssay (NCI).

Compounds without any hit were thinned out: in the full panel of roughly 83,000, 20% have a hit.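 For each line, cells grew in 96-well plates with the test compound present at a single concentration for 48 hours.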 Active and inactive are the calls of the source.

This experiment concerns MDA-MB-468 breast. Nature of the experiment: NCI-60 one-dose screen, 48 h (100 = growth as untreated, 0 = no growth, -100 = all killed). The conditions noted are these: 10 µM unless noted. On the procedure:
Growth inhibition of the MDA-MB-468 human Breast tumor cell line is measured as a screen for anti-cancer activity. Cells are grown in 96 well plates and exposed to the test compound for 48 hours. Compounds are tested at a single concentration, which is 10^-5 M for most compounds. The reported endpoint is percent growth (GI% or GIPRCNT), where numbers from 0 - 100% represent growth inhibition, and numbers from -100% - 0 represent cell death. For example, a value of 40 represents 60% growth inhibition. A value of 0 means no net growth occurred over the course of the experiment. A value of -40 indicates 40% of cells at the beginning of the experiment died by the end of the experiment. A value of -100 means all cells are dead at the end of the experiment.
NCI-60 Human Tumor Cell Lines Screen was performed using the standard one-dose NCI protocol, which is described in more detail at https://dtp.cancer.gov/discovery_development/nci-60/default.htm.
Compounds with GIPRCNT values below 10 were considered active. Activity score was based on GIPRCNT using the following formula: […]
Score is 0 for GIPRCNT values of 100 or above, 50 for GIPRCNT values of 0, and 100 for GIPRCNT values of -100.
Consider `O=C1C2C(C(=O)[N]1[Hg][c]1ccccc1)C1(Cl)C(Cl)=C(Cl)C2(Cl)C1(Cl)Cl` (stereo not given), for which the growth is -72.7% (active).
Turning to `OC1CCCCC1N1CCC(c2ccccc2)CC1` (stereo not given), the growth was 116% (inactive).
Then `COc1cccc2c1c(C(=O)C(=O)Nc1ccn[nH]1)cn2Cc1ccc(F)cc1`, with 43.3% (inactive); and `CC1(C)N=C(N)N=C(N)N1c1ccc(OCCCCOc2ccc(S(=O)(=O)F)cc2)c(Cl)c1`, with -16.2% (active); and `C#COc1cccc(Nc2ncnc3cc(NC(=O)CF)ccc23)c1`, with 80.2% [6.25 µM] (inactive).
As for `CC(CC(C#N)(c1ccccc1)c1ccccc1)N1CCOCC1` (stereo not given), the figure is 107% (inactive); as for `CC(C)(C)N1CC1C#N` (stereo not given), 97% (inactive); as for `C[C@]12CCC3[C@@H](C[C@@H]4SC(Nc5ccccc5)=N[C@@]45CC(=O)CC[C@]35C)[C@@H]1CCC2=O` (stereo not given in full), -26.8% (active).
For the compound `C/C=C\C(=O)O[C@@H]1CC2O[C@@H]3C=C(C)C(=O)C[C@]3(C)[C@]1(C)[C@]21CO1`, the growth is -29.7% (active).
Then `COC(=O)[C@@H](C)C[C@H](Cc1ccccc1)NC(=O)c1csc([C@@H](C[C@H](C(C)C)N(C)C(=O)[C@@H](NC(=O)CN(C)C)C2CC2)OC(C)=O)n1`, with -0.222% (active).
As for `ClCc1ccc(Cl)c(Cl)c1`, the figure is 90.7% (inactive); as for `COC(=O)[C@@H](C)C[C@H](Cc1ccccc1)NC(=O)c1csc(CC[C@H](C(C)C)N(C)C(=O)[C@@H](NC(=O)[C@H]2CCCCN2C)C(C)C)n1`, 8.45% (active).
As to `C[C@]12CCc3sc(NCCc4ccccc4)nc3C1=CC[C@@H]1[C@@H]2CC[C@]2(C)C(=O)CC[C@@H]12`, the growth was 32.9% (inactive).
As for `CNC(=O)Oc1cccc(C(F)(F)F)c1`, the figure is 110% (inactive); as for `COc1ccccc1/C=C/[N+](=O)[O-]`, 22.6% (inactive).
As for `CCCCCCC(=O)NC1=C(N2CC2)C(=O)C(NC(=O)CCCCCC)=C(N2CC2)C1=O`, the figure is 23.2% (inactive); as for `CC1=C(CCC=O)C2=C(C)C3(CC3)[C@@](C)(O)C(=O)C2=C1`, -86.5% (active); as for `Cc1c(C)c(N)c(C)c(C)c1N`, 61.7% (inactive).
As for `O=C(O)CC(Br)C(=O)CBr` (stereo not given), the figure is 105% (inactive); as for `C#Cc1ccc2c(c1)C(c1ccccc1F)=NCC(=O)N2C`, 26% (inactive); as for `CCCCNC(c1ccc(Cl)cc1)C(O)c1ccc(Cl)cc1` (stereo not given), -14.6% (active).
Consider `CCOC(=O)[C@@H](C)C[C@H](Cc1ccccc1)NC(=O)c1csc([C@@H](C[C@H](C(C)C)N(C)C(=O)[C@H](CC)NC(=O)[C@H]2CCCCN2C)OC(C)=O)n1`, for which the growth was 32.5% (inactive).
Then `COC(=O)CC[C@H](Cc1ccccc1)NC(=O)c1csc([C@@H](C[C@H](C(C)C)N(C)C(=O)[C@@H](NC(=O)[C@H]2CCCCN2C)C(C)C)OC(C)=O)n1`, with 66.9% (inactive).
As for `O=S1(=O)OCCO1`, the figure is 98.2% (inactive).
For the compound `O=C(CCl)NCNC(=O)CCl`, the growth was 96.8% (inactive).
Then `CCCCCCCCCCCCCCCCCCOc1ccccc1COP(=O)(O)OOCC[N+](C)(C)C`, with -40.1% (active); and `COC(=O)[C@@H](C)C[C@H](Cc1ccccc1)NC(=O)c1nc([C@@H](C[C@H](C(C)C)N(C)C(=O)[C@@H](NC(=O)[C@H]2CCCCN2C)C(C)C)OC(C)=O)sc1C(C)C`, with 20.7% (inactive); and `CCCCN(CCCC)CC(O)c1ccccc1` (stereo not given), with 116% (inactive).
For `COc1ccc([As]=[As]c2ccc(OC)c(NCS(=O)(=O)O)c2)cc1NCS(=O)(=O)O` (stereo not given), the growth is -54.2% (active).
Then `CCN(CC)c1ccc(C=C2C(=O)NC(=S)NC2=O)cc1`, with 74.2% (inactive); and `CC[C@H](C)[C@H](NC(=O)[C@H]1CCCCN1C)C(=O)N(C)[C@H](C[C@@H](OC(C)=O)c1cccc(C(=O)N[C@@H](Cc2ccccc2)C[C@H](C)C(=O)OC)n1)C(C)C`, with 40.9% (inactive).
As for `O=[N+]([O-])c1ccc(P(=O)(O)O)cc1`, the figure is 102% (inactive); as for `CNCc1cccnc1`, 110% (inactive); as for `COC(=O)C1OC(Oc2ccc(N(CCCl)CCCl)cc2)C(OC(C)=O)C(OC(C)=O)C1OC(C)=O` (stereo not given), 28.3% (inactive).
As for `CC[C@H](C)[C@H](NC(=O)C12C3C4C1C1C2C3C41NC(C)=O)C(=O)N(C)[C@H](C[C@@H](OC(C)=O)c1nc(C(=O)N[C@@H](Cc2ccccc2)C[C@H](C)C(=O)OC)cs1)C(C)C` (stereo not given in full), the figure is 11.5% (inactive); as for `CC(C)CCC1C(=O)NC(=O)NC1=O`, 114% (inactive); as for `FC(F)=C(F)c1ccccc1`, 105% (inactive).
For the compound `O=C1NC(=S)NC(=O)C1=Cc1ccccc1`, the growth is 117% (inactive).
`NC(=O)OCC(CO)(c1ccccc1)c1ccccc1`: the growth was 93.8% (inactive).
As for `CC(=O)Nc1nc2c(s1)C1=CC[C@H]3[C@@H]4CC[C@H](OC(C)=O)[C@@]4(C)CC[C@@H]3[C@@]1(C)CC2`, the figure is 55.7% (inactive).
